This is a sample that favours compounds with a hit; in the whole collection about 11% have one here.
G9a inh: qHTS Assay for Inhibitors of Histone Lysine Methyltransferase G9a; Histone-lysine N-methyltransferase EHMT2 (Homo sapiens), Q96KQ7; G9a H3K9 monomethylation, AlphaScreen, 2 h; Potency, µM (highest dose often 102 µM), for the others: top-dose activity, negative = inhibition, hits mostly inhibitors; 350,000 compounds, 8.8% hits; AID 504332, 2011; also: potency is read from the fitted curve at half-maximal effect; nearly all actives have a fitted effect of over 75% in size
Target sequence (Q96KQ7 913-1193 limits assumed): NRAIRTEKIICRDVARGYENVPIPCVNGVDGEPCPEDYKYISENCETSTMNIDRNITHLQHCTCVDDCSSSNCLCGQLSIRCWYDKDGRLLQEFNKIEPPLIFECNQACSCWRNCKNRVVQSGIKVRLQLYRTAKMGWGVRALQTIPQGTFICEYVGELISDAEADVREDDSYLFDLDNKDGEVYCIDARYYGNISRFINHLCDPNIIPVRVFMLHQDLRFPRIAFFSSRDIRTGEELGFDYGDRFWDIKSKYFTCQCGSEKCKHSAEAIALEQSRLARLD
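G9a (20 nM) preincubated 15 min RT with compounds, then 500 nM biotinylated H3K9 peptide and 20 uM SAM added; 2 h RT reaction. Monomethyl-H3K9 product detected by AlphaScreen with anti-H3K9me1 antibody, streptavidin donor and anti-rabbit IgG acceptor beads.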
FBPA coupling cs: qHTS Assay for Inhibitors of Fructose-1,6-bisphosphate Aldolase from Giardia Lamblia: Coupling assay counterscreen | AID 2472, 2010 | 290,000 compounds, 0.67% hits | coupling enzyme system counterscreen, AmpLite Red fluorescence | activity change, negative = inhibition, % at 58.2 µM, hits read low; in the data active = activity change below about -30%
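Final compound at 57.5 uM, incubated 10 min at RT with coupling enzyme reagent (glyceraldehyde-3-phosphate), then 20 min with substrate and AmpLite Red detection. Fluorescence read at 525/598 nm; tests interference with the coupling assay, not aldolase inhibition.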
Tau fluor counter: Counterscreen qHTS for Inhibitors of Tau Fibril Formation, Fluorescence Polarization; tau K18 P301L Alexa594 fluorescence, heparin fibrillization; Potency, µM (series often up to 57.7 µM), inactives show top-dose activity change, negative = decrease; 280,000 compounds, 0.93% hits; AID 1463, 2008; also: potency is read from the fitted curve at half-maximal effect; nearly all actives have a fitted effect of over 55% in size
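Human tau K18 P301L (15 uM unlabeled, 0.24 uM Alexa 594-labeled) in 100 mM sodium acetate pH 7 with 20 uM heparin, 6 hr at 37 C. ThT 30 uM added, 1 hr ambient; Alexa 594 FP and total fluorescence read at 555/632 nm.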
Tau fibril FP: qHTS for Inhibitors of Tau Fibril Formation, Fluorescence Polarization | Potency, µM (top dose mostly 57.7 µM), inactives show at the highest dose activity, negative = inhibition, most hits filed as inhibitors | K18 P301L tau heparin fibrillization, Alexa594 FP, 6 h | Microtubule-associated protein tau (Homo sapiens), P10636 | 280,000 compounds, 0.39% hits; also: potency is read from the fitted curve at half-maximal effect; nearly all actives have a fitted effect of over 55% in size
Target sequence (P10636 561-689 P618L limits assumed): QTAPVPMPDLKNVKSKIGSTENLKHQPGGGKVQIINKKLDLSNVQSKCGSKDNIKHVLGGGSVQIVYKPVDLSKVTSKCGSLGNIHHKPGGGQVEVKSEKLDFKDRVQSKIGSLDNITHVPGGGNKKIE
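Compound effects on tau fibrillization are measured by Alexa 594 fluorescence polarization (ex 555, em 632 nm). K18 P301L tau is used at 15 uM with 0.24 uM labeled tracer, and 20 uM heparin induces aggregation over 6 hr at 37 C.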
Sfp inh: qHTS Assay for Inhibitors of Bacillus subtilis Sfp phosphopantetheinyl transferase (PPTase) | Biochemical Sfp PPTase activity, qHTS | 310,000 compounds, 3.5% hits | Potency, µM, for the others: largest response in the series, negative = inhibition, usual class: inhibitors | 4'-phosphopantetheinyl transferase ffp (Bacillus subtilis), Q9F4F7 | AID 1490, 2009;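 also: the enzyme is Sfp with the accession as filed and its product quenches rhodamine fluorescence; potency is read from the fitted curve at half-maximal effect; 0% = enzyme reaction without inhibitor and -100% = no enzyme wells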
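With Hepes-Na pH 7.6 buffer containing 10 mM MgCl2, Sfp (15 nM) modified BHQ-2-YbbR (12.5 uM) using rhodamine-CoA (5 uM). Two reads 30 minutes apart at 525/598 nm yielded each well's rate.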
Tau ThT inhib: qHTS for Inhibitors of Tau Fibril Formation, Thioflavin T Binding. Microtubule-associated protein tau (Homo sapiens), P10636. Potency, µM (top dose mostly 57.4 µM), inactives show at the highest dose activity, negative = inhibition, most hits filed as inhibitors. 270,000 compounds, 2.1% hits. AID 1460, 2008. recombinant tau K18 P301L, heparin-induced fibrillization, ThT fluorescence; also: potency is read from the fitted curve at half-maximal effect; nearly all actives have a fitted effect of over 55% in size
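Fibril formation assay: tau K18 P301L at 15 uM with trace Alexa 594 label, heparin inducer 20 uM, pH 7 sodium acetate buffer, 37 C for 6 hr; endpoint ThT signal.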
* marks the source's active call; other numbers are inactive results; u = inconclusive; x = no result shown; [ ] = remark or other dose. Unless noted, calls follow the shape of the dose curve; as a rule, active = well fitted curve in the direction sought with a large enough effect; inconclusive = small, poorly fitted or top-dose-only effect, or another doubt; inactive = no such curve, though single readings can be large; an effect the other way counts as inactive or inconclusive. Unless noted, % is scaled to controls: 0 for no effect and ±100 for the full control effect.

SMILES	G9a inh	FBPA coupling cs	Tau fluor counter	Tau fibril FP	Sfp inh	Tau ThT inhib
CCOc1cc(C(=S)N2CCCCC2)ccc1OCC(=O)NCc1ccccc1	8.1%[12.7 µM]	2.8	-11.0%	1.5%	-18.6%	-4.8%
COCCOC(=O)C(CC(=O)O)NCc1ccco1 (centres undefined)	x	-1.4	9.6%	-0.1%	u	2.9%
Cc1ccccc1C(=O)Oc1ccc(Sc2ccc(O)cc2)cc1	3.5%[2.33 µM]	-0.7	7.08µM*[quencher]	25.1µM*	-6.5%	u
Cc1cc(N2CCC(C)CC2)nc2ccc(NC(=O)Cc3c(F)cccc3Cl)cc12	-14.2%[59 µM]	x	u	4.5%	x	u
Cc1ccc(CSc2nc3c(c(=O)[nH]c(=O)n3C)n2CCC(C)C)cc1	0.4%	2.5	6.2%	11.9%	0.0%	-14.5%
COc1ccc(NC(=O)c2cc3n(n2)C(C(F)(F)F)CC(c2ccc4c(c2)OCO4)N3)cc1OC (centres undefined)	28.2µM*	2.8	u	u	8.4%	u
CC(C)CNC(=S)N(CCCO)Cc1cc2cc3c(cc2[nH]c1=O)OCO3	39.8µM*	-0.1	x	x	-4.2%	x
CCc1ccc(NC(=O)CSC2=Nc3ccccc3C3=NC(CCC(=O)NCc4ccco4)C(=O)N23)cc1 (centres undefined)	-1.6%[59 µM]	x	6.9%	10.6%	x	5.7%
O=C(CSc1nc2ccccc2[nH]1)NCC1CCCO1 (centres undefined)	31.6µM*	4.4	-7.4%	-9.1%	-2.8%	-4.4%
C=C(C)Cn1c(-c2ccncc2)n[nH]c1=S	14.1µM*	2.6	0.1%	-5.5%	u	-3.7%
CCn1c(-c2cc(-c3cc(C)ccc3C)nc3ccccc23)n[nH]c1=S	28.2µM*	4.0	5.3%	2.0%	-6.2%	2.8%
CC(=O)N1CCN(CCN=CC2=C(O)CC(c3cccs3)CC2=O)CC1 (centres undefined)	50.1µM*	1.9	-4.0%	-6.7%	-0.8%	-6.4%
CCc1ccc(NC(=O)c2sc(-n3nc(C)c(CCC(C)C)c3C)nc2C)cc1	9.8%[59 µM]	x	-16.0%	15.1%	x	u
COc1cccc(-c2[nH]nc3c2C(c2ccoc2)C(C#N)=C(N)O3)c1 (centres undefined)	50.1µM*	-23.2	-21.6%	2.1%	-17.4%	-17.9%
CCOC(=O)c1c(NC(=O)COc2c(C)cc(Cl)cc2Cl)sc2c1CCCC2	-38.4%[59 µM]	x	-13.6%	-1.1%	x	-10.0%
COc1ccccc1Nc1c([N+](=O)[O-])cc(C)cc1[N+](=O)[O-]	6.31µM*	0.9	-27.4%	1.3%	4.2%	-19.9%
Cc1ccc(C(=O)O)cc1-n1c(C)ccc1-c1ccccc1	u	x	-1.2%	1.4%	x	-6.8%
CCCNC(=O)CC(NS(=O)(=O)c1ccc(NC(C)=O)cc1)C(C)C (centres undefined)	-22.6%	5.1	-9.3%	-4.9%	23.3%	-2.4%
Oc1c(/C=C/C=C/C=Nc2ccccc2)sc(=S)n1Cc1ccccc1	2.24µM*	-9.9	u	u	u	1.78µM*
CN(C)CCN(Cc1cc2cc3c(cc2[nH]c1=O)OCO3)C(=S)NCc1ccco1	x	4.9	-11.0%	-7.2%	6.2%	-11.0%
COc1ccc(Nc2nc(Nc3ccc(OC)cc3)nc(SC3=NCCS3)n2)cc1	15.7%	-2.9	14.1µM*[quencher]	13.6%	11.2%	u
CCCn1c(=O)c2ccccc2n2c(SCC(=O)c3ccccc3)nnc12	u	0.3	-3.5%	2.6%	1.7%	2.5%
CCCCC1OC23CCCCC2C(C#N)(C#N)C1(C#N)C(=N)O3 (centres undefined)	-29.2%[59 µM]	-45.0*	1.4%	6.6%	-0.6%	3.7%
COc1ccccc1CN1CCNC(=O)C1CC(=O)NC1CCCCCC1 (centres undefined)	15.8µM*	0.0	x	x	10.2%	x
CC(CCc1ccccc1)NC(=O)CC(C)c1ccccc1 (centres undefined)	x	0.8	x	x	-2.6%	x
C/C(=N\Nc1cccc(C(=O)O)c1)c1ccc(Cl)s1	22.4µM*	5.0	u	6.6%	-6.8%	u

Screening results: PubChem, National Center for Advancing Translational Sciences (NCATS)
